Data as given in PubChem BioAssay (NCI).
Where “and” joins values, the source holds several entries; their conditions need not be identical. Equal entries are not always repeated. Compounds without any hit were thinned out: in the full panel of roughly 83,000, 20% have a hit.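 Interpretation: 100, growth as untreated; towards 0, rising growth inhibition; 0, no net growth; 0 to -100, cell death. Compounds scoring below 10 were considered active.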 A number with no mark means an inactive call. Calls of active or inactive are those of the source.

Experiments:
Assay in all cases: NCI-60 one-dose screen, 48 h (100 = growth as untreated, 0 = no growth, -100 = all killed)
Details in all cases: 10 µM unless noted
SR leukemia = test system: SR leukemia
RPMI-8226 leukemia = test system: RPMI-8226 leukemia
OVCAR-5 ovarian = test system: OVCAR-5 ovarian
OVCAR-4 ovarian = test system: OVCAR-4 ovarian
SK-OV-3 ovarian = test system: SK-OV-3 ovarian
IGROV1 ovarian = test system: IGROV1 ovarian
OVCAR-3 ovarian = test system: OVCAR-3 ovarian
HS 578T breast = test system: HS 578T breast
NCI/ADR-RES ovarian = test system: NCI/ADR-RES ovarian
T-47D breast = test system: T-47D breast
BT-549 breast = test system: BT-549 breast
MDA-MB-435 melanoma = test system: MDA-MB-435 melanoma
SW-620 colon = test system: SW-620 colon
MCF7 breast = test system: MCF7 breast
HCT-116 colon = test system: HCT-116 colon
KM12 colon = test system: KM12 colon
HCC-2998 colon = test system: HCC-2998 colon

SMILES | growth (SR leukemia) | growth (RPMI-8226 leukemia) | growth (OVCAR-5 ovarian) | growth (OVCAR-4 ovarian) | growth (SK-OV-3 ovarian) | growth (IGROV1 ovarian) | growth (OVCAR-3 ovarian) | growth (HS 578T breast) | growth (NCI/ADR-RES ovarian) | growth (T-47D breast) | growth (BT-549 breast) | growth (MDA-MB-435 melanoma) | growth (SW-620 colon) | growth (MCF7 breast) | growth (HCT-116 colon) | growth (KM12 colon) | growth (HCC-2998 colon) [%]
O=C(CCl)N(O)c1ccc(/C=C/c2ccccc2)cc1 | 11% | 72.7% and 65.9% | 109% and 119% | 103% and 94.9% | 101% and 105% | 70.9% and 61.9% | 98.7% and 81.9% | 107% and 111% | 86.3% and 89.1% | 63.8% and 59.5% | 73.5% and 62.4% | 97.2% and 90% | 74.3% and 53.5% | 49.2% and 42.5% | 69.1% and 51.7% | 102% and 91.6% | 
O=C(CN1C(=O)S/C(=C\C(Cl)=C\c2ccccc2)C1=O)NCCCn1ccnc1 | 2.18% (active) | 0.978% (active) | 80.1% | 43.1% | 86% | 2.87% (active) | 1.07% (active) | 51.7% | 81.2% | 21.3% | 43.8% | 20.2% | 3.27% (active) | 15% | -57.2% (active) |  | 73.5
CC(Sc1ccccc1)C(=O)O (stereo not given) | 153% | 117% | 106% | 102% | 97.3% | 81.4% | 106% | 115% | 111% |  | 96.5% | 96.5% | 102% | 99.5% | 88% | 107% | 120
Cc1oc2c(Cc3ccc(NC(=O)c4ccc(Cl)cc4)cc3)ncnc2c1C(=O)NO | 71.2% | 92.4% | 103% | 109% | 94.1% | 103% | 95.8% | 113% | 98.2% | 96.8% | 103% | 92.5% | 105% | 91.1% | 98% | 95.9% | 97.9
Cc1ccc(NC(=O)N/C(N)=N/c2nc(=O)c3ccccc3s2)cc1 | 88.1% | 101% | 102% | 99.8% | 94.5% | 91.9% | 100% | 82.9% | 110% | 109% | 86.4% | 87.5% | 92.7% | 84.9% | 94.1% | 103% | 102
CCCCCCCCN(CCCCCCCC)CC(O)c1cc(Cl)ccc1OC (stereo not given) | 14.5% | 41.5% | 72.6% | 66.9% | 78.1% | 84.9% | 91.9% | 69.1% | 82.6% | 51% | 102% | 83.6% | 67.2% | 54.7% | 35.7% | 61.8% | 51.7
CCc1c2c(nc3ccc(OCc4ccc(B5OC(C)(C)C(C)(C)O5)cc4)cc13)-c1cc3c(c(=O)n1C2)COC(=O)[C@]3(O)CC | 11.8% | 10.4% | 10% | 23.7% | -1.58% (active) | 12.8% | 0.732% (active) | 38.4% | 0.929% (active) | 0.841% (active) | 28.8% |  | 15.6% | 2.53% (active) | 2.03% (active) | 0.421% (active) | 26.7
